Measurements as given in PubChem BioAssay (EPA / NIEHS).
Results filed as inconclusive are left out. Calls of active or inactive are those of the source. The calls were made as follows, unless noted: active = hit-call score of the fitted dose curve at least 0.9, where 1 is the maximum; inactive = score below 0.9.

What was measured:
[1] = read-out: Monokine induced gamma interferon (MIG), CXCL9 (gene 4283); experiment: BSK_3C_MIG: BioMAP Diversity Plus: 3C Assay for Monokine induced gamma interferon (MIG) Biomarker Activity (AID 2283021); conditions: primary human endothelial cells (HUVEC); actives raise or lower the signal;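 as to AC50: MIG protein level measured by immunoassay in the treated endothelial cultures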
Outline: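 Primary human umbilical vein endothelial cells in the 3C system were exposed to chemical for 24 h, after which MIG was quantified by ELISA. Activity was fitted bidirectionally against DMSO as negative control and baseline.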

[2] = BSK_3C_SRB: Viability Assessment in the BioMAP Diversity Plus: 3C Assay (AID 2283023); conditions: primary human endothelial cells (HUVEC);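 also: cells read 24 h after compound dosing; fitted both ways against DMSO so a hit may be signal rise or drop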
Outline: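 Absorbance at 560 nm of sulforhodamine B-stained (0.1%) total protein served as a cytotoxicity readout in human umbilical vein endothelial cells, 24 h after chemical treatment. Signal was fitted bidirectionally relative to DMSO.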

[3] = read-out: Matrix Metallopeptidase 1 (MMP1), MMP1 (gene 4312); experiment: BSK_BE3C_MMP1: BioMAP Diversity Plus: BE3C Assay for Matrix Metallopeptidase 1 (MMP1) Biomarker Activity (AID 2283024); conditions: primary human bronchial epithelial cells; actives raise or lower the signal
Outline: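 Primary human bronchial epithelial cells were dosed with test chemicals, and MMP1 levels were measured by ELISA 24 h later. Data were fitted bidirectionally against DMSO as the negative control and activity baseline.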

[4] = BSK_3C_Vis: BioMAP Diversity Plus: 3C Assay for Morphology Visualization (AID 2283025); conditions: primary human endothelial cells (HUVEC);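 also: fitted both ways so gain or loss versus DMSO counts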
Outline: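 Human umbilical vein endothelial cells in the 3C system were imaged by light microscopy 24 h after chemical dosing to record cell morphology. Activity was fitted bidirectionally against DMSO as negative control and baseline; the endpoint serves as a background control.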

[5] = read-out: Pselectin, SELP (gene 6403); experiment: BSK_4H_Pselectin: BioMAP Diversity Plus: 4H Assay for Pselectin Biomarker Activity (AID 2283026); conditions: primary human endothelial cells (HUVEC); actives raise or lower the signal
Outline: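 Primary human umbilical vein endothelial cells were exposed to test chemical for 24 h, then cell-surface P-selectin was quantified by ELISA. Activity was fitted bidirectionally against DMSO as negative control and baseline.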

[6] = BSK_4H_SRB: Viability Assessment in the BioMAP Diversity Plus: 4H Assay (AID 2283027); conditions: primary human endothelial cells (HUVEC);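 also: cells exposed to compound for 24 h before staining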;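 as to AC50: curves fitted both ways versus DMSO so AC50 may be loss or gain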
Outline: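 Absorbance at 560 nm of SRB-stained total protein served as the viability read-out in confluent primary human umbilical vein endothelium 24 h after chemical treatment. Curves were fitted bidirectionally against DMSO as negative control.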

[7] = BSK_BE3C_SRB: Viability Assessment in the BioMAP Diversity Plus: BE3C Assay (AID 2283028); conditions: primary human bronchial epithelial cells;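 as to AC50: fitted both ways so AC50 may mark signal gain or loss versus DMSO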
Outline: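 Cells (human bronchial epithelial, primary) are treated with chemicals, and after 24 h the parallel cultures are fixed in 10% TCA. These are then stained with 0.1% SRB and read at 560 nm. Gain or loss of signal is fitted relative to DMSO.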

[8] = read-out: Thrombomodulin, THBD (gene 7056); experiment: BSK_3C_Thrombomodulin: BioMAP Diversity Plus: 3C Assay for Thrombomodulin Biomarker Activity (AID 2283029); conditions: primary human endothelial cells (HUVEC); actives raise or lower the signal
Outline: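 Primary human umbilical vein endothelial cells (3C system) were exposed to chemical for 24 h, then thrombomodulin levels were measured by ELISA. Activity was fitted bidirectionally against the DMSO negative control as baseline.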

[9] = read-out: Urokinase-type plasminogen activator receptor (uPAR), PLAUR (gene 5329); experiment: BSK_4H_uPAR: BioMAP Diversity Plus: 4H Assay for Urokinase-type plasminogen activator receptor (uPAR) Biomarker Activity (AID 2283030); conditions: primary human endothelial cells (HUVEC); actives raise or lower the signal
Outline: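 Cell-surface uPAR ELISA signal, measured 24 h after dosing human umbilical vein endothelial cells, was analyzed with bidirectional fitting relative to DMSO. Parallel SRB staining of total protein tracked overt cytotoxicity.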

[10] = read-out: Vascular endothelial growth factor receptor 2 (Homo sapiens) (UniProt P35968); experiment: BSK_4H_VEGFRII: BioMAP Diversity Plus: 4H Assay for Vascular endothelial growth factor receptor 2 (VEGFR2) Biomarker Activity (AID 2283031); conditions: primary human endothelial cells (HUVEC); actives raise or lower the signal
Outline: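 ELISA read-out of VEGFRII in primary human umbilical vein endothelium, taken 24 h after chemical treatment. Responses are expressed relative to DMSO, with bidirectional fitting.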

[11] = read-out: Human Leukocyte Antigen - DR isotype (HLADR), HLA-DRA (gene 3122); experiment: BSK_BE3C_HLADR: BioMAP Diversity Plus: BE3C Assay for Human Leukocyte Antigen - DR isotype (HLADR) Biomarker Activity (AID 2283032); conditions: primary human bronchial epithelial cells; actives raise or lower the signal
Outline: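 Human primary bronchial epithelial cells in the BE3C system were exposed to chemicals for 24 h, after which HLA-DR levels were quantified by ELISA. Activity was fitted bidirectionally, gain or loss of signal, against DMSO as negative control and baseline.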

[12] = read-out: Vascular cell adhesion molecule 1 (VCAM1), VCAM1 (gene 7412); experiment: BSK_4H_VCAM1: BioMAP Diversity Plus: 4H Assay for Vascular cell adhesion molecule 1 (VCAM1) Biomarker Activity (AID 2283033); conditions: primary human endothelial cells (HUVEC); actives raise or lower the signal
Outline: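 Primary human umbilical vein endothelial cells were exposed to chemicals for 24 h, after which VCAM-1 was quantified by ELISA. Responses were fitted bidirectionally against DMSO as negative control and activity baseline.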

[13] = read-out: Interferon-gamma inducible Protein 10 (IP10), CXCL10 (gene 3627); experiment: BSK_BE3C_IP10: BioMAP Diversity Plus: BE3C Assay for Interferon-gamma inducible Protein 10 (IP10) Biomarker Activity (AID 2283034); conditions: primary human bronchial epithelial cells; actives raise or lower the signal
Outline: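 Human primary bronchial epithelial cells were exposed to chemicals for 24 hours, after which IP-10 levels were measured by ELISA. Data were fitted bidirectionally against DMSO, which served as the negative control and activity baseline.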

[14] = read-out: Monokine induced gamma interferon (MIG), CXCL9 (gene 4283); experiment: BSK_BE3C_MIG: BioMAP Diversity Plus: BE3C Assay for Monokine induced gamma interferon (MIG) Biomarker Activity (AID 2283035); conditions: primary human bronchial epithelial cells; actives raise or lower the signal
Outline: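 MIG level was determined by ELISA after 24 h chemical treatment of primary human bronchial epithelial cells. Values were fitted bidirectionally with DMSO as the negative control and activity baseline.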

[15] = read-out: Transforming growth factor beta 1 (TGFb1), TGFB1 (gene 7040); experiment: BSK_BE3C_TGFb1: BioMAP Diversity Plus: BE3C Assay for Transforming growth factor beta 1 (TGFb1) Biomarker Activity (AID 2283036); conditions: primary human bronchial epithelial cells; actives raise or lower the signal
Outline: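 Human primary bronchial epithelial cells (BE3C system) were dosed with chemical and TGF-b1 levels measured by ELISA at 24 h. Activity was fitted bidirectionally relative to DMSO negative control as baseline.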

[16] = read-out: Plasminogen activator inhibitor-1 (PAI1), SERPINE1 (gene 5054); experiment: BSK_BE3C_PAI1: BioMAP Diversity Plus: BE3C Assay for Plasminogen activator inhibitor-1 (PAI1) Biomarker Activity (AID 2283037); conditions: primary human bronchial epithelial cells; actives raise or lower the signal
Outline: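 Human primary bronchial epithelial cells were exposed to chemical for 24 h, then PAI-1 was quantified by ELISA. Activity was fitted bidirectionally relative to the DMSO negative control baseline.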

[17] = read-out: urokinase plasminogen activator (uPA), PLAU (gene 5328); experiment: BSK_BE3C_uPA: BioMAP Diversity Plus: BE3C Assay for urokinase plasminogen activator (uPA) Biomarker Activity (AID 2283038); conditions: primary human bronchial epithelial cells; actives raise or lower the signal
Outline: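 Bronchial epithelial cells (human, primary); chemical 24 h; uPA by ELISA; bidirectional fit vs DMSO. SRB (0.1%, after 10% TCA fixation, 560 nm) in parallel cultures for cytotoxicity.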

[18] = read-out: Urokinase-type plasminogen activator receptor (uPAR), PLAUR (gene 5329); experiment: BSK_BE3C_uPAR: BioMAP Diversity Plus: BE3C Assay for Urokinase-type plasminogen activator receptor (uPAR) Biomarker Activity (AID 2283039); conditions: primary human bronchial epithelial cells; actives raise or lower the signal
Outline: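 Primary human bronchial epithelial cells were dosed with chemical and harvested 24 h later; uPAR was quantified by ELISA. Activity was fitted bidirectionally against DMSO as negative control and baseline.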

[19] = read-out: Interleukin-6 (IL6), IL6 (gene 3569); experiment: BSK_CASM3C_IL6: BioMAP Diversity Plus: CASM3C Assay for Interleukin-6 (IL6) Biomarker Activity for (AID 2283040); conditions: primary human coronary artery smooth muscle cells; actives raise or lower the signal
[20] = target: human Vitamin D Receptor (VDR), VDR (gene 7421) (UniProt P11473); experiment: ATG_VDR_TRANS: Attagene TRANS-FACTORIAL HepG2 Assay for human Vitamin D Receptor (VDR) (AID 2283022; active = hit-call score of the fitted dose curve at least 0.9, where 1 is the maximum)
Outline: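 Steps: transfect HepG2 with GAL4-UAS-driven reporter constructs; dose compounds 24 h; isolate RNA, reverse-transcribe, PCR-amplify with 6-FAM-labelled primer extension and HpaI digestion; quantify fragments by capillary electrophoresis relative to DMSO.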

Measured: AC50

Sequence of human Vitamin D Receptor (VDR), VDR (gene 7421) (P11473 whole entry, looked up, the tested form may be a part): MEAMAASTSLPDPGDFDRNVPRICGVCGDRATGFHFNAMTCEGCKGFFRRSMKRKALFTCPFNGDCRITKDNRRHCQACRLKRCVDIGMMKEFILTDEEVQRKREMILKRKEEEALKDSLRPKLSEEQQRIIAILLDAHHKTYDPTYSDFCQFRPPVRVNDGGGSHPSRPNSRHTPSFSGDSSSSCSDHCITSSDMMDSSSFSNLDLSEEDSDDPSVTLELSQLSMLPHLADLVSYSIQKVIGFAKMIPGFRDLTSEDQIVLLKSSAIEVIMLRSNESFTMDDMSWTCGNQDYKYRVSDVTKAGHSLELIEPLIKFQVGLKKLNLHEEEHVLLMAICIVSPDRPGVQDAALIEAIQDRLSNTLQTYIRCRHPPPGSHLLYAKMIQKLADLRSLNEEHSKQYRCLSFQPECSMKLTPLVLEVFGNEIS

Cc1ccc(N)cc1
not listed: [20]
inactive: all other assays above

O=C1CCCO1
active: [4] 16300 nM
not listed: [5] | [11]
inactive: all other assays above

OCCCl
not listed: [5] | [6]
inactive: all other assays above

CC(C)N(Cc1ccccc1)C(=O)C(C)(C)C
not listed: [5] | [6] | [11]
inactive: all other assays above

Cc1ccc(N)c(N)c1
active: [6] 4080 nM | [12] 8050 nM
not listed: [20]
inactive: all other assays above

COP(=S)(OC)SCN1C(=O)c2ccccc2C1=O
not listed: [20]
inactive: all other assays above

CCC[CH2][Sn]([Cl])([CH2]CCC)[CH2]CCC
active: [1] 148 nM | [20] 1920 nM | [2] 148 nM | [3] 148 nM | [4] 5570 nM | [6] 148 nM | [7] 148 nM | [8] 486 nM | [9] 148 nM | [12] 148 nM | [13] 324 nM | [14] 162 nM | [15] 147 nM | [16] 146 nM | [17] 148 nM | [18] 148 nM | [19] 1500 nM
